Compound activity (PubChem BioAssay)
Beta apoptosis: inhibitors of cytokine-induced beta cell apoptosis, primary screen, luminescence; 0.8% of 300,000 active; INS-1E cytokine-induced death, ATP luminescence, 48 h; percent of positive-control rescue, neutral wells zero; protection from apoptosis, % (test concentration not listed); AID 435005, 2010;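 active = Every replicate reaches about 75%, or at least half do and their mean reaches it too, limit read from the data; inconclusive = At least half of replicates reach the limit but their mean does not; inactive = Under half of replicates reach the limit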;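 note: higher means more ATP so stronger rescue from cytokine killing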
Calb FLC: C. albicans growth inhibition with fluconazole, primary screen, CaCi-2 strain, Alamar Blue fluorescence; 0.57% of 300,000 active; C. albicans CaCi-2 (fluconazole-resistant clinical isolate) + fluconazole, 48 h; growth inhibition, % (test concentration not listed);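 active = growth inhibition above about 58% in most replicates, limit read from the data, passing the limit was not always enough; inconclusive = exactly half the replicates above a set limit; inactive = most replicates below a set limit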;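 note: all wells also contain fluconazole at 8 µg/ml as a sub-toxic cotreatment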
CSC inhib: cancer stem cell viability inhibitors, primary screen, luminescence | cancer stem cell-like cells viability | inhibition, % at 7.5 µM | 1.1% of 300,000 active | AID 2717, 2010; in the data active = inhibition above about 75%; inconclusive = no clear call, values can overlap the other calls; tested in HMLE shEcad cells
Mdm2-MdmX inh: inhibitors of human Mdm2-MdmX association, primary screen, cell-based, luminescence, split luciferase, SaOS-2, uHTS; AID 485346, 2010; Protein Mdm4 (Homo sapiens) + E3 ubiquitin-protein ligase Mdm2 (Homo sapiens), …; 3% of 330,000 active; SaOS-2 split-luciferase Mdm2/MdmX complementation; inhibition, % at 8 µM;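 active = inhibition of at least 50% at 8 µM in the primary screen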
MPTP inh: mitochondrial permeability transition pore inhibitors, primary screen, biochemical, isolated mouse mitochondria, absorbance | inhibition, % at 10 µM | 1.4% of 360,000 active | AID 602449, 2012 | Ca2+ swelling absorbance, 30 min;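 active = inhibition of 50% or more, scaled per plate between neutral and stimulator controls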
MPTP counter: fluorescence retest of MPTP screen hits in isolated mitochondria, single concentration. shares compounds with MPTP inh. membrane potential, Rhodamine 123 fluorescence. inhibition, % at 10 µM. 78% of 5,000 active; in the data active = inhibition above about 22%
MPTP abs DR: mitochondrial permeability transition pore inhibitors, dose response, biochemical, absorbance, uHTS hits | shares compounds with MPTP inh | isolated mitochondria swelling | IC50, µM | 58% of 780 active | AID 651561, 2012; in the data active = IC50 below about 20 µM
MPTP counter DR: fluorescent counter-screen in isolated mitochondria, dose response, counter-screen for MPTP inhibitor project, biochemical, fluorescence, uHTS hits. IC50, µM. 49% of 780 active. shares compounds with MPTP inh. AID 651564, 2012. isolated mitochondria counterscreen, fluorescence read-out; in the data active = IC50 below about 80 µM
Large screens that a line does not name were inactive (follow-up assays come after a bar, where shown). Compounds with a hit are over-represented: about 4.8% of the library has one in this group of screens.

CC1(C)CC(=O)C(C2C3=C(CC(C)(C)CC3=O)Oc3c(Br)cc(Br)cc32)=C(O)C1 (stereo not given)	MPTP inh 82 | MPTP counter 95
O=C(NCCCl)Nc1cc([N+](=O)[O-])ccc1Cl	none
O=C(NC(Cc1ccccc1)c1nc2ccccc2[nH]1)c1ccc(Cl)c([N+](=O)[O-])c1 (stereo not given)	MPTP inh 92.6 | MPTP counter 91.3
C[C@H]1c2cccc(O)c2C(=O)C2C(=O)C3(O)C(=O)C(C(N)=O)C(=O)[C@@H](N(C)C)[C@@H]3[C@@H](O)[C@@H]21 (stereo not given in full)	MPTP inh 90 (no result: Beta apoptosis, Calb FLC, CSC inhib) | MPTP counter inactive
O=C(Nc1ncc([N+](=O)[O-])s1)c1cccc([N+](=O)[O-])c1	MPTP inh 56 | MPTP counter 79
C[C@@H](OC(=O)c1[nH]cnc1C(=O)NCc1ccc(CNC(=O)OC(C)(C)C)cc1)c1ccccc1	none (no result: Calb FLC, CSC inhib)
O=C(/C=C/c1ccccc1)Nc1cccc(S(=O)(=O)Nc2ccccc2F)c1	MPTP inh 50.9 | MPTP counter 55.7
C=CCc1cccc(CNc2nc3ccccc3n2CCC)c1O	CSC inhib 102, MPTP inh 52 | MPTP counter 53
O=C(Nc1ccccc1)Nc1cccc(C(F)(F)F)c1	Calb FLC inconclusive, MPTP inh 96 | MPTP counter 97
Cc1cccc(CS(=O)(=O)Cc2ccc(C(=O)NC(C)c3ccccc3)o2)c1 (stereo not given)	none
c1ccc(CCNc2ncnc3ccccc23)cc1	Beta apoptosis 100, Calb FLC 94, MPTP inh 96 | MPTP counter 103
CC(C)[C@@H]1CC2=C(C(=O)OC(C)(C)O2)[C@H](CCc2ccccc2)O1	none (no result: Beta apoptosis, Calb FLC, CSC inhib, Mdm2-MdmX inh)
CCOc1ccc(NC(=O)c2ccccc2NS(=O)(=O)c2ccc(F)cc2)c([N+](=O)[O-])c1	MPTP inh 92 | MPTP counter 94
COC(=O)c1ccc(CN2C(=O)NC(Cc3c[nH]c4ccccc34)C2=O)cc1 (stereo not given)	MPTP inh 81.5 (no result: CSC inhib) | MPTP counter inactive | MPTP abs DR inactive | MPTP counter DR 24.6
Cc1ccc(-c2cc(C(=O)Nc3cccnc3)[nH]n2)c(O)c1C	MPTP inh 62.0 | MPTP counter 71.0
COCc1cc(C)nc(OCC(=O)N/N=C/c2cc(C)n(-c3c(C)cccc3C)c2C)c1C#N	MPTP inh 55.5 | MPTP counter inactive | MPTP abs DR 7.89 | MPTP counter DR inactive
CCn1c(=O)cc(SCC(=O)NCc2ccco2)c2ccccc21	none (no result: CSC inhib, Mdm2-MdmX inh)
COc1ccc(S(=O)(=O)Nc2ccccc2-c2nnn(CC(=O)Nc3ccccc3OC)n2)cc1	none
[N-]=[N+]=NC(c1ccccc1)C(NC(=O)c1cc(C(F)(F)F)cc(C(F)(F)F)c1)c1ccccc1 (stereo not given)	MPTP inh 68.3 (no result: Beta apoptosis, Calb FLC, CSC inhib, Mdm2-MdmX inh) | MPTP counter 103.2
COc1cccc(OCC(=O)NNC(=S)Nc2ccc(Cl)cc2Cl)c1	MPTP inh 68 | MPTP counter 99
CCc1ccc(S(=O)(=O)NCCc2csc(-c3ccccc3)n2)s1	MPTP inh 69.1 | MPTP counter 80.8
O=C(Nc1cc(S(=O)(=O)N2CCOCC2)ccc1O)c1ccc(S(=O)(=O)N2CCCCC2)cc1	none (no result: Calb FLC)
CCc1nnc(NC(=O)CSc2nnc(COc3ccccc3)n2-c2ccc(C)cc2)s1	none
O=C(Nc1ccccc1)Nc1cccc(Cl)c1Cl	MPTP inh 93 | MPTP counter 97
COC(=O)[C@]12CCCCC=C1N(Cc1cccc3ccccc13)C(=O)[C@H](CC(=O)NCc1ccc(C)o1)C2	none (no result: Beta apoptosis, Calb FLC, CSC inhib, Mdm2-MdmX inh)
Cc1cc(OCC(=O)Nc2ccc(CN3CCOCC3)cc2)ccc1Cl	none
COn1c2c(c3c4no[n+]([O-])c4ccc31)CCCC2	none
Cc1ccc(-n2c(Cl)c(Cl)nc(Cl)c2=O)cc1	Beta apoptosis 98, CSC inhib 91, MPTP inh 67 (no result: Calb FLC, Mdm2-MdmX inh) | MPTP counter inactive
